Screens (PubChem)
In the library only some 1.3% were active in any assay of this set; here they are far more common.
NR2F2 inh: inhibitors of human COUP-TFII (NR2F2) | P24468 | HEK293T NGFI-A luciferase reporter, luminescence | inhibition, % at 8.6 µM | 370,000 tested, 0.7% active | AID 686940;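 active = inhibition above a per-plate cutoff, mean inhibition of test wells between control levels plus 3 SD, cut at about 38% in these data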;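 note: cells cotransfected with COUP-TFII expression vector driving the NGFI-A reporter; 0% = median of COUP-TF2 test wells and 100% = reporter-only cells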
SRC3 inh: human NCOA3 inhibition; Q9Y6Q9; HEK293 GAL4-SRC3 luciferase reporter, luminescence; inhibition, % at 3.6 µM; 360,000 tested, 0.17% active;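 active = inhibition above a per-campaign cutoff, the mean of all compounds plus 3 SD, cut at about 60% in these data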;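 note: 0% = DMSO-treated cells and 100% = gossypol-treated cells at 36 µM; higher means less SRC3-driven luciferase light from the GAL4 reporter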
NCOA1 inh: inhibitors of human steroid receptor coactivator 1 (SRC1); 360,000 tested, 0.12% active; HEK293 GAL4-SRC1 luciferase reporter, luminescence; inhibition, % at 3.6 µM;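 active = inhibition above the campaign mean plus 3 SD, with each screening campaign given its own cutoff, cut at about 60% in these data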;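 note: 0% = DMSO treated cells and 100% = gossypol at 36 µM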
Gli-Sufu block: Gli-Sufu pathway antagonism | inhibition, % at 5 µM | Sufu-KO-LIGHT fibroblasts, Gli luciferase reporter luminescence | 340,000 tested, 0.74% active;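 active = inhibition above about 55%, limit read from the data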;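 note: 0% = DMSO-treated cells and 100% = wells with medium but no cells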
NCOA2 inhibitor: inhibits human steroid receptor coactivator 2; Q15596; HEK293 GAL4-SRC2 luciferase reporter, luminescence; inhibition, % at 9 µM; 370,000 tested, 0.17% active; AID 651957;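 active = inhibition above the mean inhibition of all tested compounds plus 3 SD, set per campaign, cut at about 52% in these data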;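 note: 0% = DMSO treated cells and 100% = cells given Gossypol at 36 µM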
NR5A2 inv ag: inverse agonists of human LRH-1 (NR5A2); inhibition, % at 3.6 µM; AID 602396; 360,000 tested, 0.13% active; HEK293T StAR-luciferase reporter, LRH-1 transfected, 24 h;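 active = inhibition above the mean inhibition of all tested compounds plus 3 SD, cut at about 73% in these data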;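 note: 0% = DMSO wells and 100% = reporter-only cells lacking LRH-1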
Target sequence (O00482 whole entry, looked up): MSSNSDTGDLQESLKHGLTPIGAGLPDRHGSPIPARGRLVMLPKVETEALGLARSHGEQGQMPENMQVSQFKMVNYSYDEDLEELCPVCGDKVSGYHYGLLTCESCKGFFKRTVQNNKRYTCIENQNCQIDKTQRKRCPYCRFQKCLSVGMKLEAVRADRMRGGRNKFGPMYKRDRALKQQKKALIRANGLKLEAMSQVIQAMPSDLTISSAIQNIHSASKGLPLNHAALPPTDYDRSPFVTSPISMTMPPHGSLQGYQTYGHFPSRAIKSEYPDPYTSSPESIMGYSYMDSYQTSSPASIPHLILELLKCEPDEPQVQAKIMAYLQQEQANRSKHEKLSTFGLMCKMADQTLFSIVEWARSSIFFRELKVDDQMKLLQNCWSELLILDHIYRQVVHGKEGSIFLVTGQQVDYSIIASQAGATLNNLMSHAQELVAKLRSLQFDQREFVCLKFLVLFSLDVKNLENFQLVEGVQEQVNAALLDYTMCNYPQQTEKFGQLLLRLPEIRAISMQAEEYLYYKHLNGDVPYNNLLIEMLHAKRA
Gli antag conf: Gli-SUFU antagonism confirmation, single concentration | Sufu-KO-LIGHT cells, Gli luciferase reporter, luminescence | shares compounds with Gli-Sufu block | inhibition, % at 5 µM | 2,500 tested, 40% active | AID 602428;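 active = mean inhibition at 5 µM reaching about 45%, limit read from the data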;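 note: plate controls were DMSO-treated cells for no effect and wells lacking cells for full effect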
Gli cytotox: counter-screen for Gli-SUFU antagonists: cytotoxicity; shares compounds with Gli-Sufu block; Sufu-KO-LIGHT cells cytotoxicity, ATP luminescence; cytotoxicity, % at 5 µM; 2,500 tested, 32% active;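 active = mean cytotoxicity at 5 µM above about 25%, limit read from the data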;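 note: cells exposed to compound overnight for roughly 16 to 18 hours; plate controls were DMSO wells with cells for no effect and medium without cells for full effect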
Wnt3a cs: Wnt3a reporter inhibition counter-screen; shares compounds with Gli-Sufu block; Wnt-LIGHT cells, Wnt3a-driven luciferase reporter, luminescence; inhibition, % at 6.25 µM; 2,500 tested, 20% active;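 active = mean inhibition above about 25%, limit read from the data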
* = called active by the depositor; / = not tested or not shown.

SMILES	NR2F2 inh	SRC3 inh	NCOA1 inh	Gli-Sufu block	NCOA2 inhibitor	NR5A2 inv ag	Gli antag conf	Gli cytotox	Wnt3a cs
CCCC(=O)N1CCC[C@]2(CC[C@H](CCC(C)=O)O2)C1	5	/	/	/	15	/	/	/	/
COc1ccc(OCC(O)Cn2c(=N)n(CCN3CCOCC3)c3ccccc32)cc1 (stereo unspecified)	-20	16	-11	63*	6	14	18	17	-19
CCN(CC)c1ccc(C(=O)NNC(=O)CCNC(=O)c2ccccc2)cc1	-5	-28	-10	/	10	-12	/	/	/
Cc1ccc(-c2nc(CSCC(=O)N3CCN(C(=O)c4ccco4)CC3)c(C)o2)cc1	24	11	-16	0	-5	-16	/	/	/
CCOCCCNc1ncnc2c1[nH]c1ccccc12	36	1	-2	4	14	6	/	/	/
COc1ccc(/C=C2/SC(=S)N(CCCC(=O)Nc3cccc(O)c3)C2=O)cc1	14	1	-5	62*	29	24	58*	0	-21
COc1ccc(F)cc1CN1CCN(C(=O)CCC(=O)Nc2nnc(C(C)C)s2)CC1	8	5	-1	96*	-3	-10	13	15	-13
O=C(Nc1ccccc1)Nc1ccccc1NS(=O)(=O)c1cccs1	8	1	-15	3	-26	-10	/	/	/
CCCCc1ccc(N=N/C(C(=O)Nc2ccccc2OC)=C(/C)O)cc1	-11	-7	-1	3	11	-20	/	/	/
O=S(=O)(c1ccccc1Br)N(Cc1cn(CC2CCCCC2)nn1)C1CC1	0	/	/	/	1	/	/	/	/
Cc1ccc(CNc2nc(C)cs2)cc1	-41	-98	-75	73*	-28	-112	-60	21	-59
COC(=O)[C@H](C)NC(=O)[C@@H]1CC=C[C@@H]2CCN(CCc3ccccc3)C(=O)[C@@H]21	2	/	/	/	/	/	/	/	/
CCSc1nnc(C)n1-c1ccc(C(=O)O)cc1	-8	7	-3	95*	-9	-5	26	-2	19
CCn1c(-c2ccsc2)nc2c1c(=O)[nH]c(=O)n2Cc1ccccc1	-19	-7	14	62*	-19	17	27	1	-8
COc1ccc(/C=N/NC(=O)c2cc(-c3ccccc3)nc3ccccc23)cc1O	5	7	6	-1	-23	-4	/	/	/
NC(=O)c1cc([N+](=O)[O-])ccc1NCc1ccc(F)cc1	-1	-52	-7	-7	-17	-7	/	/	/
O=C1C[C@@H](O)[C@H](O)c2cccc(O)c21	14	/	/	/	-64	/	/	/	/
COc1ccc(OC)c(/C=C2\SC(N3CCCC(C)C3)=NC2=O)c1 (stereo unspecified)	20	7	-1	64*	-46	-11	14	12	-22
Cc1cc(NS(=O)(=O)c2ccc(NC(=O)CSc3nc4sc(C)c(C)c4c(=O)n3Cc3ccco3)cc2)nc(C)n1	11	/	/	/	-9	/	/	/	/
CCCC[C@@H](CCCc1ccc(F)cc1)CCC(=O)N(c1ccccc1)c1ccccc1	-12	/	/	/	1	/	/	/	/
CCc1c(C)nc2ncnn2c1N1CCN(S(=O)(=O)c2ccc(OC)cc2)CC1	10	15	6	60*	-4	15	47*	26*	14
COC(=O)[C@@H]1N=C(c2ccc(OC)cc2)O[C@]12C(=O)N(Cc1cn(Cc3ccccc3)nn1)c1cccc(Cl)c12	12	/	/	/	-27	/	/	/	/
CCC1=Nc2cc(C(=O)NCc3ccco3)ccc2Sc2ccc(Cl)cc21	9	-20	1	52	18	22	56*	52*	-20
Cc1csc(N(C(=O)c2cccc(S(=O)(=O)N(C)C)c2)c2ccccc2)n1	-13	-9	13	57*	-32	-26	23	4	-4
COc1ccc2c(c1)CCCN2C(=O)C1CCCN(S(=O)(=O)c2cc(OC)ccc2OC)C1 (stereo unspecified)	-1	/	/	/	18	/	/	/	/
SMILES	NR2F2 inh	SRC3 inh	NCOA1 inh	Gli-Sufu block	NCOA2 inhibitor	NR5A2 inv ag	Gli antag conf	Gli cytotox	Wnt3a cs
CCOC(=O)C1CCN(CC(=O)Nc2c(C(=O)OC)[nH]c3ccccc23)CC1	27	/	/	/	-13	/	/	/	/
CCn1c(C)c(C)c2cc(C(=O)NCCN3CCOCC3)ccc21	-4	11	5	58*	3	-1	29	6	-10
Cc1csc(-c2cccnc2)n1	17	24	-11	99*	9	7	14	-6	16
S=C(Nc1ccccc1)Nc1ccccn1	1	-32	-11	/	-15	-8	/	/	/
O=C(C1CCCN1S(=O)(=O)c1ccc(Br)s1)N1CCN(c2ccccc2)CC1 (stereo unspecified)	2	/	/	/	8	/	/	/	/
NS(=O)(=O)c1ccc(CCNCc2cc(Br)ccc2OCc2ccccc2)cc1	4	7	9	55*	-7	20	31	4	-10
O=C(CSc1ccccc1)NC1CCCCN(Cc2ccc(Cl)cc2)C1=O (stereo unspecified)	-1	/	/	/	-1	/	/	/	/
Nn1c(CSc2nc3ccccc3o2)nnc1CSc1nc2ccccc2o1	7	0	-3	94*	-5	8	23	-3	11
Cc1ccc(N2CC(c3nc4ccccc4[nH]3)CC2=O)c(C)c1 (stereo unspecified)	-17	4	10	50	-9	5	4	-6	10
COCCn1c(C)cc(C(=O)COC(=O)c2cc3c(s2)CCC3)c1C	-12	-17	9	7	-14	6	/	/	/
COc1ccc(NC(=O)c2cc(-c3ccccc3Cl)on2)cc1OC	0	-28	-21	-13	-14	-10	/	/	/
NC(=O)c1ncn([C@@H]2O[C@H](C(=O)N3CCCN(Cc4ccccc4F)CC3)[C@@H](O)[C@H]2O)n1	-20	/	/	/	1	/	/	/	/
FC(F)Sc1ccc(-n2cc(-c3ccccc3)[n+]3c2CCC3)cc1	5	16	9	60*	16	13	59*	36*	-24
CCOC(=O)C1CCCN(S(=O)(=O)c2cc3c(cc2Br)CCN3C(=O)CC)C1 (stereo unspecified)	8	/	/	/	9	/	/	/	/
